Only some compounds are listed: those with a hit (about 11% of all), similar ones and a draw of the others.
GoLoco inh red – blocks human Gai1 binding to RGS12 GoLoco peptide, red readout; Potency, µM (titrated, usually from 61.6 µM), usual class: inhibitors; Gai1:RGS12 GoLoco peptide FP, rhodamine, 10 min; AID 880; actives 0.44% (n = 230,000); active = well fitted inhibition curve with a large enough effect, not every such curve was filed as active; inactive = no such curve, though single readings can be large or run the other way; note: nearly all actives have a fitted effect of over 30% in size
Target sequence (P63096 whole entry, looked up): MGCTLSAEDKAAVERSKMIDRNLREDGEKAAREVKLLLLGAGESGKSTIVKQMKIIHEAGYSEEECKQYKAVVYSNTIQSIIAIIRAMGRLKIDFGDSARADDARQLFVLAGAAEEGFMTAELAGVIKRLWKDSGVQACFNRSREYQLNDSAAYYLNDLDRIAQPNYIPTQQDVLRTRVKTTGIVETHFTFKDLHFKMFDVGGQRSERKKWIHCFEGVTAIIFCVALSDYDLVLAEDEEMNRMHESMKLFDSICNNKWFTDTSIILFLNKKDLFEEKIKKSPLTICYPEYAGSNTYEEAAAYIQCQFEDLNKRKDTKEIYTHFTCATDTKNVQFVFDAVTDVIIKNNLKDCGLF
HTT ATP protect – protects HTT-Q103 PC12 cells, measured by ATP | PC12 HTT-Q103 induced, cytoprotection, ATP luminescence, 40 h | Potency, µM (doses to about 56.4 µM), hits mostly activators | actives 0.14% (n = 230,000) | AID 1471; active = well fitted curve in the direction sought with a large enough effect; inconclusive = small, poorly fitted or top-dose-only effect, or another doubt; inactive = no such curve, though single readings can be large; an effect the other way counts as inactive or inconclusive; note: nearly all actives have a fitted effect of over 45% in size
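Compounds added alongside 100 nM tebufenozide, which induces toxic Q103 huntingtin exon 1-GFP in stable PC12 cells; surviving cells quantified by luminescent ATP measurement. Medium: phenol red-free DMEM, 5% equine and 5% calf serum.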
ALDH1A1 block – blocks purified human ALDH1A1 activity; Purified ALDH1A1, NADH fluorescence, propionaldehyde substrate; actives 7.3% (n = 220,000); Potency, µM (top dose mostly 75.3 µM), most hits filed as inhibitors; AID 1030
PNC inhibitor – perinucleolar compartment assembly inhibition; activity change (PNC), negative = inhibition, % at 10 µM; actives 3.1% (n = 140,000); PC3M PTB-GFP, PNC prevalence imaging, 16 h; active compounds read low;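 active = readout at or below -70, meaning at least 70% loss of cells showing the perinucleolar compartment, a nuclear body marking cancer cells; inconclusive = readout between -30 and a set limit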
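Read-out is percentage of cells bearing a perinucleolar compartment, from automated 20x imaging of fixed, Hoechst-stained PC3M PTB-GFP cells. Cells were seeded 4 h, then exposed 16 h to compound (23 nl of library stock) in duplicate plates.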
HttQ103 aggreg – inhibitors of mutant huntingtin aggregate formation in PC12 cells; PC12 HttQ103-GFP aggregates, Acumen cytometry, 40 h; Potency, µM (titrated, usually from 46.1 µM), most hits filed as inhibitors; actives 1.1% (n = 220,000); AID 1688; active = well fitted curve in the direction sought with a large enough effect; inconclusive = small, poorly fitted or top-dose-only effect, or another doubt; inactive = no such curve, though single readings can be large; an effect the other way counts as inactive or inconclusive; note: nearly all actives have a fitted effect of over 60% in size
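Huntingtin Q103 exon 1–GFP aggregates in induced PC12 cells (100 nM tebufenozide) were quantified by cytometry from lysates, with compounds dosed in titration.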
HPGD block – blocks human HPGD enzyme activity; purified HPGD, NADH fluorescence kinetic, PGE2 substrate; actives 4.3% (n = 150,000); Potency, µM, usual class: inhibitors
Target sequence (P15428 whole entry, looked up): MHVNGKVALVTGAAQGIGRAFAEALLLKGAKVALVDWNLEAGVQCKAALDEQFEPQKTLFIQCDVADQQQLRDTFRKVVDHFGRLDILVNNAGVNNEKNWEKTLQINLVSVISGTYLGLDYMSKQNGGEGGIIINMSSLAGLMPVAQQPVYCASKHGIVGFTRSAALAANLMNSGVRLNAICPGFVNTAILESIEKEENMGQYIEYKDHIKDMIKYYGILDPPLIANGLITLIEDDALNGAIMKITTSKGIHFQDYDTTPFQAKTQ
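20 nM HPGD preincubated 15 min at room temperature with compound in 50 mM Tris-HCl pH 8, 0.01% Tween 20. Started with 1 mM NAD+ and 30 uM prostaglandin E2; NADH fluorescence (360/450 nm) read 5 times over 30-s intervals, last minus first.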
Numbers stand for hits; - = inactive; ? = inconclusive; . = not tested or not shown; [ ] = dose if it differs, or a comment. Unless noted, calls come from the whole dose curve; as a rule, active = well fitted inhibition curve with a large enough effect (not every such curve was filed as active); inconclusive = small, poorly fitted or top-dose-only effect, or another doubt; inactive = no such curve, though single readings can be large or run the other way.

SMILES | GoLoco inh red | HTT ATP protect | ALDH1A1 block | PNC inhibitor | HttQ103 aggreg | HPGD block
CCCc1c(O)nc(SC2CC(=O)N(c3cc(OC)ccc3OC)C2=O)[nH]c1=O (stereo not given) | - | -[0.074 µM] | - | - | - | -
C=CCN(CC=C)S(=O)(=O)c1ccc(NC(=S)NC(=O)Cc2ccc(OC)cc2)cc1 | - | - | - | - | - | -
O=C(NNC1OC(CO)C(O)C(O)C1O)c1cccc(Br)c1 (stereo not given) | - | - | 11µM | . | - | .
COc1ccccc1-c1noc(-c2ccccc2C(=O)Nc2cccnc2)n1 | - | - | ? | - | - | -
CCOC(=O)C1=C(N)OC2=C(C(=O)CCC2)C1c1cccnc1 (stereo not given) | - | - | - | -120 | - | -
Cc1ccc(/C=c2\s/c(=C(/C#N)C(=O)N3CCCC3)n(Cc3ccco3)c2=O)s1 | - | - | 3.5µM | -90 | - | ?
COc1ccc2c(c1)Cc1sc(NC(=O)c3cccs3)nc1-2 | - | -[0.074 µM] | 2.51µM | ? | - | -
CCOC(=O)c1cc(-c2csc(N/N=C/c3ccccc3Cl)n2)on1 | - | -[10 µM] | ? | . | -[9.22 µM] | .
CCC(C)(C)n1nnnc1C(c1ccc2ncccc2c1)N1CCN(c2ccc(O)cc2)CC1 (stereo not given) | - | -[10 µM] | . | . | -[9.22 µM] | .
CCNC(=O)C1CN(S(=O)(=O)c2ccccc2)CCN1S(=O)(=O)c1ccccc1 (stereo not given) | - | -[10 µM] | ? | - | - | -
CCOc1ccc(NC2=C(OC)C(=O)c3ccccc3C2=O)cc1 | - | -[10 µM] | 3.16µM | - | ? | 20µM
Cc1cccc(N2CCN(C(=O)c3ccccn3)CC2C)c1 (stereo not given) | - | - | - | . | - | .
CCCOc1c(Br)cc(C2C3=C(CCCC3=O)N(C)C3=C2C(=O)CCC3)cc1OC | - | . | ? | -98 | - | ?
CC(C)(O)c1cc(=O)sc2nc3ccccc3n12 | - | -[10 µM] | - | -100.0 | - | -
N#Cc1cccc(C(c2nnnn2C2CCCC2)N2CCC(Cc3ccccc3)CC2)c1 (stereo not given) | - | -[10 µM] | - | -100.0 | - | -
NNC(=O)c1ccc(-c2cccc([N+](=O)[O-])c2)o1 | - | - | 7.1µM | . | - | .
O=C(/C=C/c1cccc2ccccc12)c1ccncc1 | - | -[10 µM] | ? | - | - | ?
O=C(Nc1ccccc1)c1cc2n(n1)C(C(F)(F)F)CC(C1CC1)N2 (stereo not given) | - | -[10 µM] | - | . | -[9.22 µM] | .
N=C(N)SCCc1ccncc1 | -[14.2 µM] | -[10 µM] | -[13.5 µM] | . | . | -
O=C(Nc1ccc(-n2nncc2-c2ccco2)cc1)c1ccc(F)cc1 | - | - | - | - | - | -
N#CCCn1c(=O)c(-c2cccs2)nc2cnc(Oc3ccccc3)nc21 | - | - | ? | . | . | ?
Cc1csc(SCC(=O)Nc2nc(-c3ccccc3)cs2)n1 | - | -[10 µM] | - | - | - | -
CCOC(=O)c1c(NC(=O)c2noc(C)c2[N+](=O)[O-])sc(C(C)=O)c1C | - | - | 25µM | . | - | .
COc1ccc(NC(=O)C(c2ccccc2)N2CCN(c3ccccn3)CC2)cc1Cl (stereo not given) | - | ? | 8.91µM | . | - | .
COc1ccc(Nc2nc(N)nc(CSc3nc(C)cc(C)n3)n2)cc1 | - | -[10 µM] | - | . | -[9.22 µM] | .
SMILES | GoLoco inh red | HTT ATP protect | ALDH1A1 block | PNC inhibitor | HttQ103 aggreg | HPGD block
O=C(/C=C/c1ccco1)NC(=S)Nc1ccc(Cl)cn1 | - | - | 10µM | - | ? | -
COc1ccc(C2=C(Nc3ccccc3)c3ccccc3C2=O)cc1 | - | -[10 µM] | - | ? | - | -
CSc1ccc(-c2nc(CN3CCCCC3c3cccnc3)c(C)o2)cc1 (stereo not given) | - | - | ? | . | ? | .
Cc1ccc(NCC(=O)N/N=C/c2ccc(C(=O)O)cc2)cc1 | - | -[10 µM] | . | . | -[9.22 µM] | .
COc1ccc2ccccc2c1/C=N/O | - | - | - | -108 | - | 7.1µM
O=C(CSc1nnc(Cc2ccccc2)n1-c1ccc(F)cc1)N1CCOCC1 | - | - | - | - | - | -
Cc1ccc(S(=O)(=O)N2CCN(S(=O)(=O)c3ccccc3)C2)cc1 | - | - | - | - | - | -
Cc1[nH]c2ccccc2c1Cc1n[nH]c(=S)o1 | - | - | ? | ? | - | ?
CC(C)OC(=O)CSc1nnc(-c2cnccn2)n1-c1ccc(Cl)cc1 | - | -[10 µM] | 10µM | - | - | -
Cc1ccc(C(=O)CNc2ccc(Br)cc2)cc1 | - | - | 17.8µM | - | ? | -
CO/N=C1/[C@H]2O[C@@H]2[C@@H](O)[C@H]2[C@H]1CCn1c(=O)n(-c3ccccc3)c(=O)n12 | . | -[10 µM] | -[13.5 µM] | . | . | .
OCCC1CN(Cc2cccn2-c2ncccn2)CCN1C1CCCC1 (stereo not given) | - | -[10 µM] | - | . | -[9.22 µM] | .
CN(C(=O)c1ccc2c(=O)n3c(nc2c1)CCCCC3)c1ccccc1Cl | - | -[10 µM] | . | . | -[9.22 µM] | .
CC(/C=C/C=C(\C)C(=O)O[C@@H]1O[C@H](CO[C@@H]2O[C@H](CO)[C@@H](O)[C@H](O)[C@H]2O)[C@@H](O)[C@H](O)[C@H]1O)=C\C=C\C=C(C)\C=C\C=C(/C)C(=O)O[C@@H]1O[C@H](CO[C@@H]2O[C@H](CO)[C@@H](O)[C@H](O)[C@H]2O)[C@@H](O)[C@H](O)[C@H]1O | - | ? | . | . | - | .
CSc1nc(-c2ccccc2)nc(N2CCN(C)CC2)c1C(C)=O | - | - | - | - | - | -
CC(=O)c1cccc(NC(=S)NC(=O)Cc2ccccc2)c1 | - | - | ? | . | - | .
CSc1nc2ccc(NS(=O)(=O)c3cccc(Cl)c3Cl)cc2s1 | - | -[10 µM] | ? | - | - | 15.8µM
N#Cc1c(-c2ccco2)nc(SCC(=O)Nc2cccc(Cl)c2)[nH]c1=O | - | - | ? | - | - | 18µM
CC(C)C1S/C(=N/N=C/c2ccco2)NC1=O (stereo not given) | - | - | . | - | - | 12.6µM
CCC(C)(C(=O)NC1CCCCC1)N(C)C(=O)c1ccccn1 (stereo not given) | - | - | - | -106 | - | -
CCC(Oc1ccccc1)C(=O)NC1CCSC1=O (stereo not given) | - | -[10 µM] | 6.3µM | . | -[9.22 µM] | .
c1ccc(C(c2ccccc2)N2CCC3(CCNCC3)CC2)cc1 | - | - | - | . | . | -
O=C(CSc1ncc(-c2ccccc2)nn1)NCc1ccco1 | - | - | - | - | ? | -
COc1ccc(C)cc1NC(=O)CC1COc2ccccc2O1 (stereo not given) | - | - | - | . | - | .
NC(=S)N/N=C/c1ccccc1OCCSc1ccc(Cl)cc1 | - | -[10 µM] | - | - | ? | 35.5µM
Cc1ccc(C(CC(=O)N2CCOCC2)c2ccco2)cc1 (stereo not given) | - | -[10 µM] | ? | - | - | 20µM
O=C/C(=C\Nc1ccc(S(=O)(=O)CCO)cc1)c1nc2cc(Cl)ccc2o1 | - | -[10 µM] | - | . | - | .
